This is part of a sample that, as a whole, favours compounds with a hit. Of some 79,000 tested, about 15% had one in any assay. Values without a mark were called inactive. Calls of active or inactive are those of the source. No stated cut-off is given here; in the data, active means growth inhibition above about 70%; inactive means the rest.
What was measured:
[1] = NCI Yeast Anticancer Drug Screen. Data for the rad50 strain (AID 155);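 further: 0% = growth of vehicle-only cultures of the same strain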; details: S. cerevisiae rad50 strain growth inhibition; at 50.0 µM; stronger effect = higher value
Summary of the method: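 Inhibition values express reduced yeast growth in compound-treated cultures relative to vehicle-treated controls.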

[2] = NCI Yeast Anticancer Drug Screen. Data for the mec2-1 strain (AID 157); details: S. cerevisiae mec2-1 strain, at 50.0 µM, stronger effect = higher value
Summary of the method: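 Strain: mec2-1 (DNA repair/cell cycle alteration). Compound exposure, then growth measured; inhibition expressed relative to vehicle.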

[3] = NCI Yeast Anticancer Drug Screen. Data for the sgs1 mgt1 strain (AID 161);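 further: 0% = growth of cultures given vehicle only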; details: S. cerevisiae sgs1 mgt1 strain, at 50.0 µM, stronger effect = higher value
Summary of the method: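 Test agents were incubated with a DNA-repair-mutant yeast strain. Growth was then read and compared against vehicle-treated controls.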

[4] = NCI Yeast Anticancer Drug Screen. Data for the cln2 rad14 strain (AID 165);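 further: 0% = growth equal to vehicle treated cultures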; details: S. cerevisiae cln2 rad14 strain, at 50.0 µM, stronger effect = higher value
Summary of the method: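 Compounds are applied to the cln2 rad14 yeast strain, and growth is then compared with that of vehicle-treated cultures to give inhibition.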

[5] = NCI Yeast Anticancer Drug Screen. Data for the bub3 strain (AID 167); details: S. cerevisiae bub3 mutant strain, at 50.0 µM, stronger effect = higher value
Summary of the method: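 Steps: expose the mutant yeast strain to compound; grow alongside vehicle-treated cultures; measure growth; express inhibition against the vehicle cultures.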

[6] = NCI Yeast Anticancer Drug Screen. Data for the mlh1 rad18 strain (AID 175); details: S. cerevisiae mlh1 rad18 strain growth inhibition; at 50.0 µM; stronger effect = higher value
Summary of the method: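 Read-out is yeast growth inhibition, calculated against vehicle-only controls. The compound was applied to a strain engineered with DNA damage repair alterations.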

Compound	growth inhibition [1]	growth inhibition [2]	growth inhibition [3]	growth inhibition [4]	growth inhibition [5]	growth inhibition [6]
C=C1N(c2cc(OC)c(OC)c(OC)c2)C(=O)OC12CCCCC2	-4.05%	5.4%	0.2%	38.7%	-0.3%	1.4%
CCOc1ccccc1/C=C1\CCc2ccccc2C1=O	21.6%	34.8%	42.7%	0.4%	49.9%	23%
CCNc1ccc2c(c1)C(=O)c1ccccc1-2	28.9%	7.5%	17.4%	3.6%	-4.05%	-0.05%
CCc1nnc2n1N=C(c1ccc(-c3ccccc3)cc1)CS2	20.4%	28.3%	3.3%	5.05%	3.05%	26.1%
CC(=O)Oc1cc(C)c2c(c1C)C1OC(=O)C(C)C1CC2 (stereo unspecified)	12.6%	-12.7%	18.6%	16.3%	4.8%	17.1%
CC(=O)OC1COC(N2C(=O)C(=O)c3ccccc32)C(OC(C)=O)C1OC(C)=O (stereo unspecified)	13.1%	19.4%	-1.5%	-22.4%	9.05%	19.1%
COc1ccc2nc(C)c3c(c2c1)C(=O)N(CCC[N+]1([O-])CC[N+]([O-])(CCCN2C(=O)c4c(c5cc(OC)ccc5[n+]([O-])c4C)C2=O)CC1)C3=O (stereo unspecified)	-0.2%	-7.8%	-5.65%	-35.7%	2.3%	26.1%
O=[N+]([O-])c1ccc(S(=O)(=O)N/N=C/c2cccc3ccccc23)cc1	6.6%	-1.25%	17.1%	-15.8%	-0.3%	19.8%
Cc1cc(C(c2ccccc2)c2cc(C)cc(C(C)(C)CC(C)(C)C)c2O)c(O)c(C(C)(C)CC(C)(C)C)c1	3.9%	5%	-10%	20.8%	5.2%	8%
Cn1c(-c2ccc(-c3cc(-c4cccs4)c(-c4cccs4)n3C)cc2)cc(-c2cccs2)c1-c1cccs1	11.7%	-15%	14.8%	-16.9%	1.55%	17.8%
CCOC(=O)C1SC(=Nc2ccc(Cl)cc2Cl)N=C1C (stereo unspecified)	-0.75%	-10.3%	4.4%	-19.2%	-2.85%	-10.8%
CS(=O)(=O)CCCCCCCCCCS(C)(=O)=O	9.45%	2.45%	-4.35%	-23.7%	5%	4.5%
CN(C)CCCCC(C#N)(c1ccccc1)c1ccccc1	16.3%	18.8%	16.6%	12.7%	26.5%	38.5%
CN(Cc1ccccc1)c1ccccn1	-12.9%	-21.8%	-18.9%	-2.05%	-12.7%	8.85%
c1ccc(N2CCN(c3ccccc3)C2)cc1	-33.8%	-13.3%	-12.8%	8.65%	9.1%	11.5%
CCCCCCCCC(C)c1cccc(C(C)CCCCCCCC)c1O (stereo unspecified)	33%	14.6%	10.5%	22.2%	14.8%	2.6%
S=C1CSc2c(cnc3ccccc23)N1	-4.05%	-6%	7%	18.8%	18.2%	6.95%
COc1ccc(C=Nc2ccc(O)cc2)cc1	5.45%	-2.3%	-8.35%	34.1%	-22.6%	-13.9%
COc1ccc(N2C(=O)C(=O)N(C)C2=O)c2ccccc12	-15.1%	-26.7%	-2%	6.1%	2.85%	-7.95%
COc1c2c(c(OC)c3c(=O)c4ccccc4[nH]c13)OCO2	12.6%	-8.85%	26.9%	-2.25%	18.2%	22.9%
CCC(=O)/C=C/c1cc(OC)c(OC)c(OC)c1	7.15%	-24.9%	-4.4%	-36.9%	-9.1%	2.4%

Compound	growth inhibition [1]	growth inhibition [2]	growth inhibition [3]	growth inhibition [4]	growth inhibition [5]	growth inhibition [6]
Cc1ccc(Cl)cc1NC(=O)CCc1ccccc1	3.7%	22.1%	23.6%	-1.6%	4.25%	21.1%
Cc1cccc(C(=O)OC(=O)c2cccc(C)c2)c1	-3.85%	-37%	-9.75%	-6%	-23.9%	10.3%
CCc1c(Cl)nc(N)nc1Nc1ccc(C)cc1	-20.7%	-4.8%	-11.2%	-25%	12%	-6.55%
ClCc1c(-c2ccccc2)nn(-c2ccccc2)c1CCl	8.65%	14.2%	38.5%	6.05%	57.5%	37%
O=C1C(N=Nc2ccccc2)Sc2nc3ccccc3n21 (stereo unspecified)	-16.1%	-3.2%	2.85%	-52%	4.5%	-9.1%
CCOC(=O)c1nc2ccc(C(F)(F)F)cc2nc1Nc1ccc(OC)c(OC)c1	-16.7%	-11.9%	-15.7%	-6.15%	-17.4%	-8.75%
O=C(O)c1ccncc1	12.2%	-9.65%	8.1%	46.9%	-2.9%	17.9%
CCOC(=O)CCC(N)C(N)=O (stereo unspecified)	28.2%	-6.45%	16%	8.65%	11.4%	23.9%
O=C(O)c1cc(-c2ccccc2)nc2cc(Cl)ccc12	29.9%	12.8%	19.1%	-9.35%	24.4%	25.6%
Cc1oc2nc(N(C)C)n3nnnc3c2c1C	-0.35%	-8.5%	-6.15%	-4.1%	25.3%	-14.4%
O=C(/C=C/c1ccc(O)c(O)c1)c1ccc(O)cc1O	-26.5%	-27.9%	-24.2%	4.05%	-40.6%	-38.9%
CCCCCCC(=O)N1CC(C)OC(C)C1 (stereo unspecified)	0.6%	-6.4%	2.4%	0.1%	-14.7%	4.8%
OC1CCC(C2C3CCCCC3C3CCCCC3C2C2CCC(O)CC2)CC1 (stereo unspecified)	94.7% (active)	98.5% (active)	92.5% (active)	97.9% (active)	97.2% (active)	96.8% (active)
CC(=C(C#N)C#N)c1ccccc1	11%	2.5%	13.1%	6.45%	2.8%	5.45%
CCOC(=O)NCc1ccccc1	19%	8.7%	10.3%	2.6%	-6.35%	20.1%
CC(=O)OC(C)=O	-20.2%	9.9%	8%	-33%	7.55%	-16.4%
COC(=O)c1cccc2c1cc(Br)c1ccccc12	1.75%	11.6%	14.2%	-30.4%	1.35%	16.3%
NC(=O)/C=C/c1cccnc1	4.6%	-0.65%	-7.75%	-34.1%	11%	13%
COC(CC(=O)O)CC(C)CC(C)(C)C (stereo unspecified)	48.5%	15.8%	38%	18.9%	24.9%	40.1%
Cc1cccc(NC(=O)/C=C/C(=O)O)c1	-31.9%	-41%	-17.9%	-20.9%	-29.6%	-45.1%

Source: PubChem BioAssay (NCI)
